This is one part of a sample in which hits are shown more often than they occur.
TDP-43 rescue: qHTS of TDP-43 Inhibitors: NCGC Sytravon Library Screen; yeast TDP-43 toxicity rescue, BacTiter-Glo growth, 24 h; Potency, µM (highest dose often 46.1 µM), most hits filed as activators; 0.45% of 45,000 active; active = well fitted activation curve with a large enough effect; note: 0% is about no effect; nearly all actives have a fitted effect of over 55% in size
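TDP-43-expressing yeast, pregrown in raffinose, seeded at OD600 0.02 in galactose medium with compound for 24 hr at 30 deg C. Growth read by BacTiter-Glo luminescence, so rescue of toxicity appears as activation.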
* hit, by the source's call; i = inactive. Potency is the fitted concentration of half-maximal effect.

SMILES	TDP-43 rescue
Cc1ccc(CC2(C)C(=O)Nc3c(Cl)cccc32)cc1 (centres undefined)	8.9µM*
COc1ccccc1-c1cc2nc(NCCc3ccncc3)ccn2n1	i
N/C(=N\OC(=O)CC1CCCCC1)c1ccc([N+](=O)[O-])cc1	18µM*
C/C(=N\Nc1cccc(C(=O)O)c1)c1ccc(Cl)s1	i
Cc1ccc2c(c1)C1CN(C)CCC1N2Sc1ccccc1[N+](=O)[O-] (centres undefined)	i
CC(=O)NC(c1cccc(F)c1)c1nc(-c2csc3ccccc23)cs1 (centres undefined)	i
CCOC(=O)c1cc(C#N)c(SCC(=O)OC)[nH]c1=O	i
COc1ccc(NC(=O)c2cc(S(=O)(=O)NCC3COc4ccccc4O3)ccc2F)cc1 (centres undefined)	25µM*
CC1=C(C(=O)N2CCN(c3cccc(C)c3C)CC2)C2(CCCCC2)OC1=O	i
NC(=O)c1cccc(-c2coc3c(C(=O)NC4CCCCC4)cccc23)c1	i
COc1ccc(C(O)c2ncc(-c3ccccc3)[nH]2)cc1F (centres undefined)	i
C(=N\n1cnnc1)/c1ccc(-c2ccccc2)cc1	11µM*
CC(C)CC1(C)NC(=O)N(CC(=O)Nc2ccccc2Br)C1=O (centres undefined)	i
O=C(Nc1ccc(Oc2cccnc2)cc1)c1ccccc1Cl	i
CCCCC(=O)NCc1ccccc1Cl	i
CC1(C(=O)NS(=O)(=O)C2CC2)CCN(C(=O)COc2ccc(Cl)cc2Cl)C1 (centres undefined)	i
COc1ccc(-c2nc(CNS(=O)(=O)c3cccc(F)c3)cs2)cc1	16µM*
Cc1onc(-c2ccccc2)c1C(=O)N1CCCC(C)(C(=O)NS(=O)(=O)C2CC2)C1 (centres undefined)	i
COc1cc(CC(=O)OCC(=O)NC2CCCCCC2)cc(OC)c1OC	i
Cc1cc(Cl)ccc1OC(C)C(=O)Nc1ccc([N+](=O)[O-])cn1 (centres undefined)	22µM*
CC1(Cc2cc(Cl)ccc2C(F)(F)F)C(=O)Nc2ccc(S(=O)(=O)NC3CCCCC3)cc21 (centres undefined)	i
CCOCCCn1c(SCC(=O)Nc2ccc(OC)cc2)nc2ccccc2c1=O	i
Cc1c(/C=N\NC(=O)C2COc3ccccc3O2)c2ccccc2n1C (centres undefined)	i
COc1ccc(-n2nc([N+](=O)[O-])c(=NCCc3cccc(C)c3)n2O)cc1	13µM*
O=C(O)Cc1sc(Nc2ccc(Cl)cc2)nc1-c1cccs1	i
SMILES	TDP-43 rescue
CCCN(CC(=O)Nc1ccccc1Br)CC(=O)Nc1ccc(F)c(F)c1F	11µM*
CC(=O)Nc1ccc(CN(C)c2c(C)nc3ccc(C(=O)Nc4ccc(Cl)c(Cl)c4)cn23)cc1	i
COc1ccccc1C1CC(c2cccs2)=NN1C(=O)CCC(=O)O (centres undefined)	i
COc1ccc(C(=O)N2CCC2(C)C(=O)NC(C)C)cc1 (centres undefined)	i
CCN(CC)c1nc(Oc2ccc(C(=O)NN)cc2)nc(Oc2ccc(C(=O)NN)cc2)n1	i
CC1(C(=O)NS(=O)(=O)c2ccc(F)cc2F)CCN1C(=O)c1ccc(C2CCCCC2)cc1 (centres undefined)	i
COCCNC(=O)C1CCCN(C(=O)C2(c3ccc(Cl)cc3)CCCC2)CC1 (centres undefined)	i
CC(C)(C)c1ccc(CC(=O)N2CCC2(C)C(=O)NS(=O)(=O)c2cccs2)cc1 (centres undefined)	i
COc1ccc(OC)c(N2C(=O)c3cccnc3C2=O)c1	i
COC(=O)C(C)n1cnc2c(nnn2-c2cccc(OC)c2)c1=O (centres undefined)	i
Cc1ccc(/C=C/C(=O)OCn2nnc3ccccc3c2=O)o1	14µM*
O=C(Nc1ccc2c(c1)OCO2)c1ccc2nc([C@@H]3O[C@H](CO)[C@H](O)[C@H](O)[C@H]3O)[nH]c2c1	i
Cc1cccc(C2c3[nH]c4ccccc4c3CCN2Cc2ccc(C)s2)n1 (centres undefined)	i
CC(C)CNC(=O)c1c(F)c(F)c(F)c(F)c1F	i
Nc1c(-c2ccccc2)c(CN2CCOCC2)nn1-c1cccc([N+](=O)[O-])c1	i
O=C(Nc1ccc(C(=O)O)cc1)/C(=C\c1ccccc1)NC(=O)c1ccccc1	i
Cc1cccc(OCCC(=O)Nc2ccc(F)c(Cl)c2)c1	13µM*
CC1(C(=O)NS(=O)(=O)C2CC2)CCN(C(=O)c2ccccc2OC(F)(F)F)C1 (centres undefined)	i
COCCNC(=S)N/N=C(\C)c1cccc(C(F)(F)F)c1	i
O=S(=O)(NCCc1csc(-c2ccccc2)n1)c1ccc2c(c1)OCCO2	18µM*
Nc1nc(NCCOCCO)nc(NCc2ccccc2)c1[N+](=O)[O-]	i
Cc1ccccc1-c1cc2nc(NCCCN(C)C)n(C)c(=O)c2s1	i
Cc1cccc(-c2cc(NCCc3cccnc3)n3nccc3n2)c1	i
COc1cc(/C=C/C(=O)OC(C)C(=O)Nc2ccc(Cl)cn2)ccc1OC(F)F (centres undefined)	i
C=CCSc1nc(C)cc2c1C(=O)OC2	10µM*
SMILES	TDP-43 rescue
COc1cccc2cc(C(=O)OCC(=O)NC3CCCC(C)C3C)c(=O)oc12 (centres undefined)	i
Cc1cccc(N2CCN(CCCNC(=O)c3ccc(NC(=O)C4=CSCCO4)cc3)CC2C)c1 (centres undefined)	i
Cc1nc(N/C(N)=N/S(=O)(=O)c2ccccc2)nc2ccccc12	i
CC(C)c1ccccc1NC(=O)Nc1nnc([C@@H]2C[C@H](O)[C@@H](CO)O2)s1	i
O=C(CNC(=O)C1COc2ccccc2O1)N/N=C\c1cccc(O)c1 (centres undefined)	i
COCCNC(=S)N/N=C(\C)c1cc2ccccc2o1	13µM*
Clc1nc2ccccc2nc1-c1ccccc1	i
Cc1cc2c(c(SCC(=O)NCc3ccccc3Cl)n1)C(=O)OC2	i
COc1ccc(Cl)cc1C(=O)OCC(=O)N1CCCC(C)C1 (centres undefined)	i
Cc1ccc(Oc2ccc(OCC(=O)NC3CCS(=O)(=O)C3)cc2)cc1 (centres undefined)	i
Cc1ccc(-c2noc(CN(C)C(=O)c3ccoc3C)n2)cc1	i
N/C(=N\OC(=O)COc1ccc(Cl)cc1Cl)c1cccnc1	i
CC(=O)Nc1ccc(OCCOc2ccccc2C(C)=O)cc1	i
COC(=O)c1c(NC(=O)COc2ccc(Cl)cc2C)sc2c1CCCCC2	i
COc1ccc(S(=O)(=O)N(C)CC(=O)NCCCN2CCOCC2)cc1C	i
COc1ccc(Cl)cc1-c1nc(SCC(=O)NC(C)C(C)C)n[nH]1 (centres undefined)	i
Cn1nc(C2CC2)cc1NC(=O)C1(C)CCN1C(=O)CC(c1ccccc1)c1ccccc1 (centres undefined)	i
Cc1cc(NC(=O)c2cccc([N+](=O)[O-])c2)n(-c2ccccc2)n1	i
CC1CN(C(=O)C(Sc2ccccc2)c2ccccc2)CC(C)O1 (centres undefined)	i
COc1ccc(CNC(=O)CN(C(=O)CCC(=O)Nc2ccccn2)c2cccc(C)c2C)cc1	i
Nc1c(O)ccc2c1C(=O)c1ccccc1C2=O	i
COc1ccccc1NC(=O)Cc1nnc(SCC(=O)NC2CCCCC2)n1C	i
COc1ccc(CNC(=O)c2ccc(-c3ccc(F)c(F)c3)c3ccoc23)cc1OC	i
Cc1cccc(C)c1NC(=O)/C(C#N)=C/c1ccsc1	20µM*
CN(C)C(=O)c1ccc2c(c1[N+](=O)[O-])C(=O)c1ccccc1C2=O	10µM*
O=C(NC(Cc1ccccc1)C(=O)O)/C(=C/c1cccc([N+](=O)[O-])c1)NC(=O)c1cccc(Br)c1 (centres undefined)	i
O=C(O)c1nn(CCOc2ccc(Cl)cc2Cl)c(=O)c2ccccc12	i

High-throughput results as filed in PubChem.
